From PubChem BioAssay (NCATS)
Records with an inconclusive call do not appear. Activity calls are given as the source filed them. The call rests on the fitted dose curve; in most records, active means well fitted curve in the direction sought with a large enough effect; inconclusive means small, poorly fitted or top-dose-only effect, or another doubt; inactive means no such curve, though single readings can be large; an effect the other way counts as inactive or inconclusive.

Molecular target: Luciferin 4-monooxygenase (Photinus pyralis) (UniProt P08659)
Assay: Biochemical firefly luciferase enzyme assay for NPC (AID 624030);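 on activity change, negative = inhibition: purified P. pyralis luciferase at 10 nM with luciferin and ATP substrate; 0% = DMSO and -100% = full luciferase inhibition by PTC124 control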
Conditions: purified P. pyralis luciferase, luminescence, 5 min; series mostly up to 58.6 µM; activity change, negative = inhibition: at the top concentration
Summary of the method: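 Direct inhibition of firefly luciferase enzyme (10 nM final, 50 mM Tris Acetate) assessed by luminescence within 5 minutes. Percent activity scaled between DMSO and PTC124 positive control, with concentration-effect curves classified by fit quality and response.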
Further: nearly all actives have a fitted effect of over 70% in size.
Potency means the concentration at half of the fitted maximal effect.

Luciferin 4-monooxygenase (Photinus pyralis), sequence (P08659 whole entry, looked up): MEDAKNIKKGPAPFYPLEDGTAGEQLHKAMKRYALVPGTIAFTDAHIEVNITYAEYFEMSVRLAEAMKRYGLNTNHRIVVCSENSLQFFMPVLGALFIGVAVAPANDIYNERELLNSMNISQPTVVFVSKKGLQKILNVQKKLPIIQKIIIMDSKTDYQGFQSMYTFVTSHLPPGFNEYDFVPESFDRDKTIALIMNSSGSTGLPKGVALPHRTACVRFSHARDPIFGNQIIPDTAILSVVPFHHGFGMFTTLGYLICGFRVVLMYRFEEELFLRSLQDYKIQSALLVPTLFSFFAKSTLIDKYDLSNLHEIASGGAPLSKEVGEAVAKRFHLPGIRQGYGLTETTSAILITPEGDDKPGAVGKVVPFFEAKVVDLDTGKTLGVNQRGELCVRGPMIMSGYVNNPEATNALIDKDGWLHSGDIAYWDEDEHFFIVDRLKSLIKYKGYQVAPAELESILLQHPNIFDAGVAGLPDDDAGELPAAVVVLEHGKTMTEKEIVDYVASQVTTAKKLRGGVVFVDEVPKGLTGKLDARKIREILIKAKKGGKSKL

SMILES	activity change, negative = inhibition	Potency
CCOC(=O)C(C#N)=C(c1ccccc1)c1ccccc1	-2.05% (inactive)	–
O=C(Nc1ccc([N+](=O)[O-])cc1)Nc1ccc([N+](=O)[O-])cc1	5.96% (inactive)	–
CCN(CC)CCOC(=O)C1(c2ccccc2)CCCC1	3.17% (inactive)	–
O=C(O)CCc1nc2ccccc2[nH]1	1.71% (inactive)	–
Cn1c(=O)c2[nH]c(Br)nc2n(C)c1=O	-8.35% (inactive)	–
O=C1C(O)=C(O)C(=O)C(O)=C1O	-12.7% (inactive)	–
CCC(C(=O)OCCOCCN(CC)CC)c1ccccc1 (stereo not drawn)	-15.6% (inactive)	–
CCN1/C(=C/C=C/c2sc3ccccc3[n+]2CC)Sc2ccccc21	–	12.8 µM (active)
CC(=O)O[C@]1(C(C)=O)CC[C@H]2[C@@H]3C=C(Cl)C4=CC(=O)CC[C@]4(C)[C@H]3CC[C@@]21C	-1.34% (inactive)	–
Cc1ncc(CO)c(C=O)c1O	-2.31% (inactive)	–
OC1C(O)C(O)C(O)C(O)C1O (stereo not drawn)	5.16% (inactive)	–
CC1CCc2c(N3CCC(O)CC3)c(F)cc3c(=O)c(C(=O)O)cn1c23 (stereo not drawn)	0.732% (inactive)	–
CCCN(CCc1cccs1)[C@H]1CCc2c(O)cccc2C1	6.78% (inactive)	–
COc1cc(C(=S)N2CCOCC2)ccc1O	1.35% (inactive)	–
O=C(O)Cc1csc(-c2ccc(Cl)cc2)n1	-6.82% (inactive)	–
Cc1cccc(C)c1NC(=O)c1ccccc1C(=O)O	-0.151% (inactive)	–
Cc1cccc(C)c1NC(=O)CN1CCCC1	-0.696% (inactive)	–
COc1cc(C(=O)N2CCCCCCC2)cc(OC)c1OC	2.33% (inactive)	–
CC(C)(Cc1c[nH]c2ccccc12)NCC(O)COc1ccccc1C#N (stereo not drawn)	7.17% (inactive)	–
CCc1nn(CCCN2CCN(c3cccc(Cl)c3)CC2)c(=O)n1CCOc1ccccc1	1.68% (inactive)	–
O=C1C(=O)c2ccccc2C(O)=C1C1CCC(c2ccc(Cl)cc2)CC1 (stereo not drawn)	-9.12% [at 24.9 µM] (inactive)	–
COc1ccc(CCN(C)CCCN2CCc3cc(OC)c(OC)cc3CC2=O)cc1OC	-2.19% (inactive)	–
COc1cc(C)nc(-n2nc(C)cc2OC)n1	-1.39% [at 24.9 µM] (inactive)	–
CC(=O)Nc1ccc(S(=O)(=O)Nc2ccc([N+](=O)[O-])cc2)cc1	-0.307% (inactive)	–
CC(C)Cn1cnc2c1c(=O)n(C)c(=O)n2C	2.3% (inactive)	–
COc1cc(O)c(C(=O)c2ccccc2)cc1S(=O)(=O)O	-2.18% (inactive)	–
CCc1cc(Cl)c(OC)c(C(=O)NC[C@@H]2CCCN2CC)c1O	–	inactive

Test system: not listed separately
Assay: S16 Schwann cell viability assay (CellTiter-Glo assay) (AID 624031);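 on activity change, negative = cytotoxicity: cellular ATP luminescence as a viability measure; plate controls were DMSO-treated cells for no effect and cell-free wells for full effect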
Conditions: S16 rat Schwann cells viability, 24 h; series mostly up to 57.5 µM; activity change, negative = cytotoxicity: at the top concentration
Summary of the method: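 This viability control uses native rat S16 Schwann cells grown in DMEM plus 10% FBS. After a 24 h compound treatment at 37 °C, CellTiter-Glo luminescence reports ATP content, scaled against DMSO-treated and cell-free wells.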

SMILES	activity change, negative = cytotoxicity	Potency
CCOC(=O)C(C#N)=C(c1ccccc1)c1ccccc1	3.31% (inactive)	–
O=C(Nc1ccc([N+](=O)[O-])cc1)Nc1ccc([N+](=O)[O-])cc1	-28.2% (inactive)	–
CCN(CC)CCOC(=O)C1(c2ccccc2)CCCC1	1.27% (inactive)	–
O=C(O)CCc1nc2ccccc2[nH]1	-5% (inactive)	–
Cn1c(=O)c2[nH]c(Br)nc2n(C)c1=O	-21.8% (inactive)	–
O=C1C(O)=C(O)C(=O)C(O)=C1O	-9.74% (inactive)	–
CCC(C(=O)OCCOCCN(CC)CC)c1ccccc1 (stereo not drawn)	10.9% (inactive)	–
CCN1/C(=C/C=C/c2sc3ccccc3[n+]2CC)Sc2ccccc21	–	4.05 µM (active)
CC(=O)O[C@]1(C(C)=O)CC[C@H]2[C@@H]3C=C(Cl)C4=CC(=O)CC[C@]4(C)[C@H]3CC[C@@]21C	-16.4% (inactive)	–
Cc1ncc(CO)c(C=O)c1O	8.21% (inactive)	–
OC1C(O)C(O)C(O)C(O)C1O (stereo not drawn)	-4.13% (inactive)	–
CC1CCc2c(N3CCC(O)CC3)c(F)cc3c(=O)c(C(=O)O)cn1c23 (stereo not drawn)	1.98% (inactive)	–
COc1cc(C(=S)N2CCOCC2)ccc1O	-5.02% (inactive)	–
O=C(O)Cc1csc(-c2ccc(Cl)cc2)n1	-16.7% (inactive)	–
Cc1cccc(C)c1NC(=O)c1ccccc1C(=O)O	-1.77% (inactive)	–
Cc1cccc(C)c1NC(=O)CN1CCCC1	3.85% (inactive)	–
O=C1C(=O)c2ccccc2C(O)=C1C1CCC(c2ccc(Cl)cc2)CC1 (stereo not drawn)	3.05% [at 25.7 µM] (inactive)	–
COc1ccc(CCN(C)CCCN2CCc3cc(OC)c(OC)cc3CC2=O)cc1OC	-3.11% (inactive)	–
COc1cc(C)nc(-n2nc(C)cc2OC)n1	4.85% [at 25.7 µM] (inactive)	–
CC(=O)Nc1ccc(S(=O)(=O)Nc2ccc([N+](=O)[O-])cc2)cc1	-0.0844% (inactive)	–
COc1cc(O)c(C(=O)c2ccccc2)cc1S(=O)(=O)O	-0.933% (inactive)	–
